Assay results: PubChem BioAssay (NCATS)
Calls of active or inactive are those of the source. The rule behind the calls is not given here.

system: HIV-1 nucleocapsid protein NCp7 (binding to TG oligonucleotide); assay: HIV Nucleocapsid (AID 346); settings: HIV-1 NC / fluorescein-TGTGTGTG probe, fluorescence polarization;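 note: potency is for inhibitors that block NC binding and lower polarization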
Procedure, shortened: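 10 nM TG4xF probe with 100 nM nucleocapsid protein in high-salt Hepes pH 7.5 (250mM NaCl) containing 1uM ZnCl2 and reducing agents. Compound inhibition of binding was read as fluorescein polarization after 1 hr at room temperature.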
Potency is the fitted concentration of half-maximal effect.

Structure (SMILES) | Potency
COc1ncc2nc(-c3cc(F)cc(F)c3)c(=O)n(-c3ccccc3)c2n1 | > 20 µM (inactive)
O=C(Nc1cccc(F)c1)N1CCCC2(CCN(C(=O)c3csnn3)CC2)C1 | > 20 µM (inactive)
COc1ccc(C(=O)N2CCC3(CC2)CCN(c2ccccn2)CC3)cc1 | > 20 µM (inactive)
CCNc1ncc2nc(-c3cccs3)c(=O)n(CCc3ccccc3)c2n1 | > 20 µM (inactive)
O=C(c1csnn1)N1CCC2(CCCN(Cc3cc(C(F)(F)F)cc(C(F)(F)F)c3)C2)CC1 | > 20 µM (inactive)
COc1ncc2nc(C)c(=O)n(CCc3ccccc3)c2n1 | > 20 µM (inactive)
CS(=O)(=O)N1CCC2(CC1)CN(c1ccc(-c3ccccc3)cc1)C2 | > 20 µM (inactive)
COc1ccccc1CNc1nc(-c2cccc(NS(C)(=O)=O)c2)nc2ccccc12 | > 20 µM (inactive)
CS(=O)(=O)N1CCC2(CCCN(c3ncccn3)C2)CC1 | > 20 µM (inactive)
Cc1noc(C)c1-c1ccc2ncnc(N3CCOCC3)c2c1 | > 20 µM (inactive)
COc1ccc(CNc2ccnc(-c3cccnc3)n2)c(OC)c1 | > 20 µM (inactive)
Cn1cc(-c2nc3cnc(N4CCNCC4)nc3n(-c3ccccc3)c2=O)c2ccccc21 | > 4 µM (inactive)
Cc1nc2cnc(N(C)C)nc2n(CCC#N)c1=O | > 20 µM (inactive)
Cc1ccccc1-c1cncnc1NC1CCNCC1 | > 20 µM (inactive)
COc1cccc(Cn2c(=O)c(-c3cc(F)cc(F)c3)nc3cnc(N4CCN(C)CC4)nc32)c1 | > 20 µM (inactive)
O=C(c1ccncc1)N1CCC2(CC1)CCN(c1ccccn1)CC2 | > 20 µM (inactive)
Cc1cnc(CNc2nc(-c3ccc(C(=O)N(C)C)cc3)nc3ccccc23)cn1 | > 20 µM (inactive)
N#Cc1cccc(-c2nc3cnc(Oc4cccc(Cl)c4)nc3n(C3CC3)c2=O)c1 | > 20 µM (inactive)
COc1ccc2[nH]cc(CCNc3ncnc4ccc(-c5ccc(C(=O)N(C)C)cc5)cc34)c2c1 | > 20 µM (inactive)
COCC(=O)N1CCC2(CC1)CN(c1ccccc1)C2 | > 20 µM (inactive)
Cc1nc2cnc(Oc3ccccc3)nc2n(CCC#N)c1=O | > 20 µM (inactive)
CC(C)CN1CCCC2(CCN(C(=O)c3cnccn3)CC2)C1 | > 20 µM (inactive)
CS(=O)(=O)Nc1cccc(-c2ccc3ncnc(NC4CCNCC4)c3c2)c1 | > 20 µM (inactive)
Cc1ccccc1-c1cncnc1N1CCNCC1 | > 20 µM (inactive)
COc1ccccc1-c1nc(N2CCOCC2)c2ccccc2n1 | > 20 µM (inactive)
O=C(c1ccco1)N1CCC2(CC1)CCN(c1cccc(-c3ccccc3)c1)CC2 | > 20 µM (inactive)
